Results reported in ChEMBL document CHEMBL3988442, “University of Dundee, Small-Polar-MMV Screening Library” (2021).
For some of these results: Measured potencies and affinities stand elsewhere.

What was measured:
Set-up in all cases: scale not given: direction of the effect not stated beside the values
[1] = molecular target: Protein translocase subunit SecA (Escherichia coli (strain K12)) (UniProt P10408); assay: Assay to Identify E. coli SecA ATPase Inhibitors; format: functional; conditions: 30 µM
[2] = molecular target: T1, Ubiquitin-activating enzyme e1, putative (Leishmania donovani (strain BPK282A1)) (UniProt E9BSI1); assay: Leishmania donovani Ubiquitin Activating Enzyme (LdE1); format: functional; conditions: 30 µM
T1 sequence (whole entry): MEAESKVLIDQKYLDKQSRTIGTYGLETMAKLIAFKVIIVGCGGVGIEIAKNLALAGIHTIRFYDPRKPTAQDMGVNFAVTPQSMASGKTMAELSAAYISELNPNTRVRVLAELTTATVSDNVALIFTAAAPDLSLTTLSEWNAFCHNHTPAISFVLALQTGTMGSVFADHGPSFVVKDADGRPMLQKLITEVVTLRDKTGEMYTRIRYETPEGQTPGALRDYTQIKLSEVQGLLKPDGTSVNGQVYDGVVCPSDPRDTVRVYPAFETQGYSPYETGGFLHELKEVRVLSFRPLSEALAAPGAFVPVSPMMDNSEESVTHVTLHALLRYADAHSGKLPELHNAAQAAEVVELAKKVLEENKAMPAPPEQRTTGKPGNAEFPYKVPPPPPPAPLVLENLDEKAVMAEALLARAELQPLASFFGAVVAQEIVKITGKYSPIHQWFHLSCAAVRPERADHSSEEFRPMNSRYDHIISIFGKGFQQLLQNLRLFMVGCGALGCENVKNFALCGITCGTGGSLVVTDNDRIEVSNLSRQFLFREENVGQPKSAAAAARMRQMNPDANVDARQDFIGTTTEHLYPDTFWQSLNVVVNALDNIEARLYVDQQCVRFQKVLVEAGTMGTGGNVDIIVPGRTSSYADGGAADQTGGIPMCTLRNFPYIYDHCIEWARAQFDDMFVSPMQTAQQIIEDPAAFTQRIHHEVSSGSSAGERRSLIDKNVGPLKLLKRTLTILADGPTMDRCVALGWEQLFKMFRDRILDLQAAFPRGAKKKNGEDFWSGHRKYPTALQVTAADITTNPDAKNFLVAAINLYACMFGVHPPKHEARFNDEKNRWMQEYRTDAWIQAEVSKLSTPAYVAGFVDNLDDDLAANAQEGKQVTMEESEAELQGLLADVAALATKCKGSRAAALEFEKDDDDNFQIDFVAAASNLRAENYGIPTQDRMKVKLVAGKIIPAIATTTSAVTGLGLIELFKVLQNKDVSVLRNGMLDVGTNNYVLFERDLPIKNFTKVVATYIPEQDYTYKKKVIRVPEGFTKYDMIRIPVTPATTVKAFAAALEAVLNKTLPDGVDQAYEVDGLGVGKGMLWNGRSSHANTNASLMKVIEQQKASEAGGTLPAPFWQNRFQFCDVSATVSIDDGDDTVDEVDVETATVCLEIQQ

[3] = molecular target: AMP-activated protein kinase, AMPK (Homo sapiens) (UniProt P54646+O43741+P54619+Q9UGJ0+Q9Y478+Q13131+Q9UGI9); assay: AMP-dependent Kinase enzyme assay. An in vitro enzyme assay that detects ADP turnover that is directly proportional to AMPK activity. This uses naive AMPK that is activated during the assay with MK-8722; format: functional; conditions: 30 µM
[4] = molecular target: Sialic acid-binding Ig-like lectin 9 (Homo sapiens) (UniProt Q9Y336); assay: Hs-Siglec9 ALPHAscreen SOP 20170721; conditions: 10 µM
Trypanosoma cruzi = assay: Trypanosoma cruzi phosphomannomutase and mannose-1-phosphate guanylyltransferase assay; format: functional; conditions: 10 µM
[5] = molecular target: T2, Arginase-2, mitochondrial (Homo sapiens) (UniProt P78540); assay: in vitro enzyme assay to detect the production of urea directly proportional to the activity of Arginase II; format: functional; conditions: 33.3 µM; note: in the data most compounds retested in dose-response had high values
T2 sequence (whole entry): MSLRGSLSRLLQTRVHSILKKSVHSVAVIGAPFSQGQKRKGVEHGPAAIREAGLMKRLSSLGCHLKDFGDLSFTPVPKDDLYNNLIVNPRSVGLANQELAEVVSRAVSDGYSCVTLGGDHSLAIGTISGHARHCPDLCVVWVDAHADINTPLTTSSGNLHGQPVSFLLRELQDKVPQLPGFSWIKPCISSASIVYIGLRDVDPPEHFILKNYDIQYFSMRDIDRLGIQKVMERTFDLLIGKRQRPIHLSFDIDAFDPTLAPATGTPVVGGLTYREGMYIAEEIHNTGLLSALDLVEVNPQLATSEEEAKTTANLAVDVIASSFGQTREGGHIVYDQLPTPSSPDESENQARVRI

[6] = molecular target: T3, Proteasome subunit beta (Trypanosoma cruzi) (UniProt O96673); assay: Trypanosoma cruzi proteasome chymotrypsin-like activity (TcProtChymo) assay.; note: in the data most compounds retested in dose-response had high values; format: functional; conditions: 9.37 µM
T3 sequence (whole entry): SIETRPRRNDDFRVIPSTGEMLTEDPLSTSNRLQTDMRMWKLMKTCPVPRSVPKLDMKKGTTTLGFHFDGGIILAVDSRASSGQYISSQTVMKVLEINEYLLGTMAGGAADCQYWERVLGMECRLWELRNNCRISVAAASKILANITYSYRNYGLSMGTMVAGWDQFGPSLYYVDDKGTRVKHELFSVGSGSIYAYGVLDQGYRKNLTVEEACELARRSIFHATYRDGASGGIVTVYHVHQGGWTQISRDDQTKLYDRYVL

Homo sapiens = organism: Homo sapiens; assay: To identify inhibition of the IFN signalling (Jak-Stat) pathway via expression of an eGFP reporter gene under the control of an IFN-stimulated response element (ISRE) containing MxA promoter.; format: functional; conditions: 30 µM
[7] = molecular target: T4, Tyrosyl-tRNA synthetase, putative (Trypanosoma cruzi (strain CL Brener)) (UniProt Q4DSP6); assay: Trypanosoma cruzi tyrosyl tRNA synthetase (TcYRS) _High Tyrosine SOP; format: functional; conditions: 30 µM; note: in the data most compounds retested in dose-response had high values
T4 sequence (whole entry): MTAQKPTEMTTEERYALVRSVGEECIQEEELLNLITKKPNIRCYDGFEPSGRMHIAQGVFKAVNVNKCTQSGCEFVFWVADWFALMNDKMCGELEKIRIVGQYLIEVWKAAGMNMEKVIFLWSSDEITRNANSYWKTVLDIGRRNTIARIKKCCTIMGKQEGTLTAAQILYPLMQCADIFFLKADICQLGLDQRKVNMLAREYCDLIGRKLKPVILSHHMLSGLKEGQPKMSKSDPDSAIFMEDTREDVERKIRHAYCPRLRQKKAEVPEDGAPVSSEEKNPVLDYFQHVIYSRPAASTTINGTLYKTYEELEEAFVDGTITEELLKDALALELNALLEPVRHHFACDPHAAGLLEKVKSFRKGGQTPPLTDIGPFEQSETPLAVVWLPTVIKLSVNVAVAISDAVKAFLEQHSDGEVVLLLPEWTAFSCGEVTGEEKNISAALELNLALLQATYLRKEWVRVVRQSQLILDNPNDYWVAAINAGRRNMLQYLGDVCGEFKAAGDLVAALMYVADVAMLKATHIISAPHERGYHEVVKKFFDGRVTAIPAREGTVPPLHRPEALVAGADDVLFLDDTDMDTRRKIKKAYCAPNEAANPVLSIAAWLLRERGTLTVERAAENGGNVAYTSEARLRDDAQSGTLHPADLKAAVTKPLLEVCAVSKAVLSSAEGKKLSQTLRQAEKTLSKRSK

[8] = molecular target: T4, Tyrosyl-tRNA synthetase, putative (Trypanosoma cruzi (strain CL Brener)); assay: Trypanosoma cruzi tyrosyl tRNA synthetase (TcYRS) SOP; format: functional; conditions: 30 µM
[9] = molecular target: Chromo domain-containing protein 1 (Saccharomyces cerevisiae (strain ATCC 204508 / S288c) (Baker's yeast)) (UniProt P32657); assay: ScCHD-1 Enzyme Inhibition Assay; format: functional; conditions: 30 µM; note: in the data most compounds retested in dose-response had high values
Sequence of Chromo domain-containing protein 1 (Saccharomyces cerevisiae (strain ATCC 204508 / S288c) (Baker's yeast)) (P32657 whole entry, the tested form may be a part): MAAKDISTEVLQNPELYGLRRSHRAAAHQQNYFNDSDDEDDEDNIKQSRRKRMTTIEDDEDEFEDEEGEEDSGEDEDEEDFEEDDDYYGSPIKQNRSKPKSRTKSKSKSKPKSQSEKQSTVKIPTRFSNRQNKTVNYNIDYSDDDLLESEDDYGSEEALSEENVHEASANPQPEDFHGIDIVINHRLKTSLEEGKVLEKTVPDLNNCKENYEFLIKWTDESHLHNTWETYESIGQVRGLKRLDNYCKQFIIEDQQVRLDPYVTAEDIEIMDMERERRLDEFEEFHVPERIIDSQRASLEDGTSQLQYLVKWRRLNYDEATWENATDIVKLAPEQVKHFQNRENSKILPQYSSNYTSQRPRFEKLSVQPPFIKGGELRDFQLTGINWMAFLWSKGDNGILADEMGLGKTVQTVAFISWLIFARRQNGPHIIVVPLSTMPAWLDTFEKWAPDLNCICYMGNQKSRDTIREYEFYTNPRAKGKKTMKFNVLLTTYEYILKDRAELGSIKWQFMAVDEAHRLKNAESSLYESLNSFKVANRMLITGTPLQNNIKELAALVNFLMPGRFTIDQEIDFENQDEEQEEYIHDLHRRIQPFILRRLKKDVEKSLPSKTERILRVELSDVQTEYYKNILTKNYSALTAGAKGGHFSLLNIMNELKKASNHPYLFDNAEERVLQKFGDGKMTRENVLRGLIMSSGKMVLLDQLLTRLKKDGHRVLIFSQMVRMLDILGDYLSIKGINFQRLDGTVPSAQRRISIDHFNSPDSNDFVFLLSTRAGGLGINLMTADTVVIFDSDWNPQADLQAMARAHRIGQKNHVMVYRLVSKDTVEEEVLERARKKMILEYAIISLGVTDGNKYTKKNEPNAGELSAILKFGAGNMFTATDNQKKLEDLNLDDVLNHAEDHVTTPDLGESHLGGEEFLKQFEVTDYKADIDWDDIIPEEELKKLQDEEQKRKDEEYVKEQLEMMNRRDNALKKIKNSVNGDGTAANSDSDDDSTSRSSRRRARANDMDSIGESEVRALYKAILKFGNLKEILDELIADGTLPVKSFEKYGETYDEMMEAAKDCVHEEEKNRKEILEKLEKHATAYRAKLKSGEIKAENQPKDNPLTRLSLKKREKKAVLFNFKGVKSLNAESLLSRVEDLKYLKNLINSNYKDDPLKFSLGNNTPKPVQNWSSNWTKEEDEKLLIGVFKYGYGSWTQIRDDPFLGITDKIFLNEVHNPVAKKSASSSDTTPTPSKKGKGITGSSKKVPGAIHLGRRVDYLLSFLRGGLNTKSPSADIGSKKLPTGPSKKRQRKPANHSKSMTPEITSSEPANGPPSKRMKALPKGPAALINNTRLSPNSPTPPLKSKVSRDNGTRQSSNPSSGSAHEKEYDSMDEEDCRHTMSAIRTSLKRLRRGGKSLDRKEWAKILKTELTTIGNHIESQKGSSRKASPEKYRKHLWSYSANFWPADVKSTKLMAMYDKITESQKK

Sequence of Sialic acid-binding Ig-like lectin 9 (Homo sapiens) (Q9Y336 whole entry): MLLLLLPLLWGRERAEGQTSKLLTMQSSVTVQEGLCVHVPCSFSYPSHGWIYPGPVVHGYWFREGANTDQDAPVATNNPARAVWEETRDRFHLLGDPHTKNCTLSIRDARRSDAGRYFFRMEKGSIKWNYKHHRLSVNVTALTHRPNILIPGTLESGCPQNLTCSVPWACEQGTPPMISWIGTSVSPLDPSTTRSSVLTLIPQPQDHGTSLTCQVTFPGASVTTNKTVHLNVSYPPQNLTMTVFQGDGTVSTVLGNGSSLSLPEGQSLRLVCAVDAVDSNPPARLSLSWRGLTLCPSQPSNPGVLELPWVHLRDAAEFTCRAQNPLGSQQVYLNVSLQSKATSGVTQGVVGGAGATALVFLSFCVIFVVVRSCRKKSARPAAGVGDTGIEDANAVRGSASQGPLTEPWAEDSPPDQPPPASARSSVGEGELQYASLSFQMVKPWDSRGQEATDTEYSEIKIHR
Sequence of Protein translocase subunit SecA (Escherichia coli (strain K12)) (P10408 whole entry): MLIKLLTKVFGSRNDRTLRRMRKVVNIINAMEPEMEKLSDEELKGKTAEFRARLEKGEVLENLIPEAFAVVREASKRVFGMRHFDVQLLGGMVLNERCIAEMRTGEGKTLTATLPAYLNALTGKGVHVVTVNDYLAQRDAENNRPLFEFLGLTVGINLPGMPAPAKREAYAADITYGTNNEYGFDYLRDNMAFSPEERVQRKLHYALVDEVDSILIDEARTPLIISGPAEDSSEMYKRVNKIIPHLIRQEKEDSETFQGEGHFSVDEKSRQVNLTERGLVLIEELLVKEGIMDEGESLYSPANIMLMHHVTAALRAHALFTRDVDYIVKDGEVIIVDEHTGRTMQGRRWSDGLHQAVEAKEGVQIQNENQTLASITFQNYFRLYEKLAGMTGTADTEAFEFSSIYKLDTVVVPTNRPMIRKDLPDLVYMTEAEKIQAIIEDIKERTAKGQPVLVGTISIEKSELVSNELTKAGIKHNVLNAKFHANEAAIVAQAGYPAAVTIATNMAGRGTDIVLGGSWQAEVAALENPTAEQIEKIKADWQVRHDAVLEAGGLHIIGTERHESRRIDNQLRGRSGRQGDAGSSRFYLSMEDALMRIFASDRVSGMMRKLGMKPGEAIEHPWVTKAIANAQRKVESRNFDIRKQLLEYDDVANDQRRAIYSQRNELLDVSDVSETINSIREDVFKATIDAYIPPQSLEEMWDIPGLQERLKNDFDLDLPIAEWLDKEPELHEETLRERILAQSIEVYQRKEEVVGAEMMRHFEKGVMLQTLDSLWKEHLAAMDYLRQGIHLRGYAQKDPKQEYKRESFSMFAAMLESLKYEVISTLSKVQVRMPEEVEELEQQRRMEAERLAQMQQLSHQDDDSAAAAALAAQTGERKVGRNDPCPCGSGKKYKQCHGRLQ

| Structure (SMILES) | Percent Effect [1] [%] | Percent Effect [2] [%] | Percent Effect [3] [%] | Percent Effect [4] [%] | Percent Effect (Trypanosoma cruzi) [%] | Percent Effect [5] [%] | Percent Effect [6] [%] | Percent Effect (Homo sapiens) [%] | Percent Effect [7] [%] | Percent Effect [8] [%] | Percent Effect [9] [%] |
| --- | --- | --- | --- | --- | --- | --- | --- | --- | --- | --- | --- |
| CCn1cc(NC(=O)NCC(O)c2ccccc2)cn1 (stereo unspecified) | -2.26 | 12.7 | -8.7 | 13.4 | -1.98 | 1.52 | 3.19 | -8.48 | 1.48 | 13.9 | -3.66 |
| COc1cccc(OCc2cc(C(=O)NC[C@H]3CCCN3)n[nH]2)c1 | -3.48 | 15.3 | -5.03 | 30.2 | 3.4 | 15.4 | 7.19 | -6.81 | 1.05 | 12.8 | -5.02 |
| CCn1ncc2c1C(COC)CN(Cc1ccsc1)C2 (stereo unspecified) | -3.96 | 18.9 | -9.13 | 5.54 | 1.47 | 1.24 | 6.95 | 5.76 | 7.53 | 16.1 | -11.9 |
| COC(=O)CS(=O)(=O)CCC(=O)N1CCCC1c1ccsc1 (stereo unspecified) | -3.22 | 6.94 | -5.88 | 21.4 | 2.82 | -2.21 | 5.44 | -6.88 | 5.26 | 7.69 | -2.96 |
| COc1ncccc1C(=O)Nc1nc2c(s1)CN(S(=O)(=O)C1CC1)CC2 | -8.71 | 0 | 25.5 | -2.45 | -4.9 | 1.82 | 29.8 | 21.4 | 3.23 | 5 | 102 |
| Cc1ccc(N2CCCC(NCc3ccncc3)C2)nn1 (stereo unspecified) | -2.1 | 11.4 | -4.43 | -7.21 | 0.718 | -3.23 | 26.8 | -2.46 | 0 | 2.53 | -31.9 |
| Cc1cccc(S(=O)(=O)NCC(C)N2CCN(C)CC2)c1Cl (stereo unspecified) | -5.19 | 2.6 | -2.53 | -0.382 | -0.492 | -2.76 | 2.83 | 7.45 | 0 | 3.7 | 0.187 |
| CO[C@@H]1CC[C@H]2[C@H]1OCCN2C(=O)C1=CCCC1 | -3.13 | 10.4 | -1.31 | -0.155 | -4.83 | 16.1 | 7.49 | -1.44 | -2.12 | 14.1 | -6.88 |
| N#Cc1ccccc1N1CCCN(C(=O)CCn2cccn2)CC1 | -6.4 | 15.2 | 5.53 | 0.749 | 5.19 | -0.76 | 6.8 | 3.94 | 5.42 | 16.5 | -6.74 |
| c1ncn(Cc2cnc3n2CCN(Cc2ccsc2)CC3)n1 | -7.34 | 5.33 | 7.1 | 2.34 | -5.32 | -2.1 | 5.9 | 14.2 | 2.13 | 8.97 | 2.03 |
| COCCN1CCC(NCc2cccc(F)c2)C1 (stereo unspecified) | -3.31 | 13 | -4.27 | 0.179 | -5.24 | -4.27 | 8.78 | 32.2 | 5.83 | 0 | -9.86 |
